Screens as filed in PubChem.
The list is not random: actives were taken first. Their share in the collection is about 19%.
HT1080-NT tox: qHTS for induction of synthetic lethality in tumor cells producing 2HG: qHTS for the HT-1080-NT fibrosarcoma cell line | HT-1080-NT fibrosarcoma viability, CellTiter-Glo ATP luminescence, 48 h | 360,000 compounds, 1.6% hits | Potency, µM (top dose mostly 46.1 µM), actives largely listed as cytotoxic;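 note: NT is the 2HG producing partner of a matched IDH1 knockdown line; nearly all actives have a fitted effect of over 55% in size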
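A 48-hour cytotoxicity screen used HT-1080-NT cells plated 2 hours before compound delivery. ATP-based CellTiter-Glo luminescence measured viability, normalized to DMSO and no-cell controls.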
DT40 TDP1 no CPT: qHTS for Inhibitors of human tyrosyl-DNA phosphodiesterase 1 (TDP1): qHTS in cells in absence of CPT; DT40 Tdp1-/- hTDP1 cells, no CPT, ATP luminescence, 48 h; 420,000 compounds, 15% hits; AID 686978, 2013; Potency, µM (doses to about 46.2 µM), usual class: inhibitors; note: nearly all actives have a fitted effect of over 55% in size
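DT40 Tdp1-/-;hTDP1 cells, no CPT (DMSO vehicle only), 400 cells/well; compounds pin-transferred; ≥48 hr, 37 °C; CellTiter-Glo 30 min RT dark, luminescence read.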
HT1080 IDH1KD tx: qHTS for induction of synthetic lethality in tumor cells producing 2HG: qHTS for the HT-1080-IDH1KD cell line; HT-1080 IDH1 knockdown viability, ATP luminescence, 48 h; Potency, µM (doses to about 46.1 µM), actives largely listed as cytotoxic; 360,000 compounds, 2% hits; AID 686971, 2013
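HT-1080-IDH1KD cells (IDH1 knocked down), 750/well in RPMI with 5% FBS, treated with compound 48 h at 37 degrees C. Viability by CellTiter-Glo luminescence, normalised to DMSO and no-cell wells; concentration-response curves classed.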
IL1B secr inh: qHTS for Inhibitors of Inflammasome Signaling: IL-1-beta AlphaLISA Primary Screen; 360,000 compounds, 4.7% hits; AID 743279, 2014; THP-1 LPS/ATP IL-1B secretion, AlphaLISA, 16 h; active compounds read low; activity change, % at 57.5 µM; in the data active = activity change below about -50%; inconclusive = mostly about -30% to -49%
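Secreted IL-1B measured by AlphaLISA bead assay after 16 h compound exposure of THP-1 cells; compounds (final up to 57.5 uM) added 1 h before LPS (250 ng/mL) and ATP (1.25 mM) stimulation; lower signal means less secretion.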
TDP1 cell CPT: qHTS for Inhibitors of human tyrosyl-DNA phosphodiesterase 1 (TDP1): qHTS in cells in presence of CPT; AID 686979, 2013; 420,000 compounds, 12% hits; chicken DT40 Tdp1-/-;hTDP1 cells + 20 nM CPT, ATP luminescence, 48 h; Potency, µM (titrated, usually from 46.2 µM), most hits filed as inhibitors; note: nearly all actives have a fitted effect of over 55% in size
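Cell growth measured by CellTiter-Glo luminescence after a minimum 48 h, 37 C compound exposure with 20 nM CPT in Tdp1-knockout DT40 cells stably expressing hTDP1, seeded 400/well; qHTS titration format.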
Of the large screens only hits and unclear results are named; the others gave an inactive call; ! = a repeat was not active. Unless noted, calls come from the whole dose curve; as a rule, active = well fitted curve in the direction sought with a large enough effect; inconclusive = small, poorly fitted or top-dose-only effect, or another doubt; inactive = no such curve, though single readings can be large; an effect the other way counts as inactive or inconclusive.

CSc1nc(N(CCO)CCO)c2sc3nc(-c4ccco4)c4c(c3c2n1)CCC4	HT1080-NT tox inconclusive, DT40 TDP1 no CPT 12µM, TDP1 cell CPT 16µM
Cc1ccccc1NS(=O)(=O)c1ccc(C(=O)NCc2ccccc2CN2CCCC2)cc1	DT40 TDP1 no CPT 23µM, IL1B secr inh inconclusive, TDP1 cell CPT inconclusive
CCN(CC)C(=O)CSc1nnc([C@@H](N)C(C)C)o1	none
CC(=O)c1ccc(NC(=O)COC(=O)/C=C/c2cccs2)cc1	DT40 TDP1 no CPT inconclusive, TDP1 cell CPT inconclusive
CC(=O)/C=C1/C(=O)Nc2ccccc21	HT1080-NT tox inconclusive, DT40 TDP1 no CPT 3.7µM, HT1080 IDH1KD tx inconclusive, TDP1 cell CPT 6.5µM
COc1ccc2nc(NC(=O)C3CCN(S(=O)(=O)c4cccs4)CC3)sc2c1	HT1080-NT tox inconclusive, DT40 TDP1 no CPT 29.1µM, IL1B secr inh -74.6, TDP1 cell CPT 23.1µM
S=C(NCCCCN(Cc1ccc(Cl)cc1)c1ccc(Br)cn1)NCCCc1cnc[nH]1	TDP1 cell CPT 7.1µM (no result: HT1080-NT tox, HT1080 IDH1KD tx, IL1B secr inh)
C/C(=N\NC(=O)c1c(Br)c(C)nn1C)c1ccc(NC(=O)c2ccoc2C)cc1	DT40 TDP1 no CPT 23µM
Cc1ccc2oc(-c3cc(NC(=O)c4oc5ccccc5c4C)ccc3Cl)nc2c1	TDP1 cell CPT 0.016µM (no result: HT1080-NT tox, HT1080 IDH1KD tx, IL1B secr inh)
CC(=O)C1=CN(Cc2ccccc2)CCC1=O	none
c1ccc2c(c1)Nc1cc3ccccc3cc1S2	none
C=CCN1CCN(C(c2ccccc2)c2nnnn2CCC(C)C)CC1 (centres undefined)	DT40 TDP1 no CPT 6.51µM, HT1080 IDH1KD tx inconclusive, TDP1 cell CPT 6.51µM
COc1ccc(CN2[C@@H](CC(=O)O)c3ccccc3S2(=O)=O)cc1	DT40 TDP1 no CPT 2.8µM!, TDP1 cell CPT inconclusive
Clc1ccc(-c2csc(N3CCSCC3)n2)cc1	none
Cc1ccc(NC(=O)CNc2ccccc2N2CCCC2=O)cc1S(=O)(=O)N1CCCCC1	DT40 TDP1 no CPT 15µM, TDP1 cell CPT 16µM
Cc1ccc(/C=C/C(=O)c2ccccc2O)cc1	HT1080-NT tox inconclusive, DT40 TDP1 no CPT inconclusive, HT1080 IDH1KD tx inconclusive, IL1B secr inh -102, TDP1 cell CPT inconclusive
CCc1ccc2nc(N(CCN(C)C)C(=O)c3ccc4ncsc4c3)sc2c1	IL1B secr inh -76
CCCCN(CCO)c1ncnc2sc(-c3ccccc3)cc12	DT40 TDP1 no CPT 16µM, HT1080 IDH1KD tx inconclusive, TDP1 cell CPT inconclusive (no result: IL1B secr inh)
Cc1ccccc1C(=O)Nc1cccc(NC(=O)c2ccc(F)cc2)c1	DT40 TDP1 no CPT inconclusive, IL1B secr inh -50
COc1ccc(C(O)c2ncc(-c3cccc(C(F)(F)F)c3)[nH]2)cc1F (centres undefined)	DT40 TDP1 no CPT inconclusive, TDP1 cell CPT 16µM
COc1cc(/C=C/C(=O)Nc2nnc(CC(C)(C)C)s2)cc(OC)c1OC	DT40 TDP1 no CPT 21µM, TDP1 cell CPT inconclusive
Cc1cc(C(=O)N/N=C/c2c(C)n(C)c3ccccc23)n[nH]1	DT40 TDP1 no CPT inconclusive
CCCCc1ccc(Nc2nc(CCC)cc(=O)[nH]2)cc1	HT1080-NT tox 21µM, DT40 TDP1 no CPT 16µM, HT1080 IDH1KD tx inconclusive, IL1B secr inh -105, TDP1 cell CPT inconclusive
Cc1ccc(Cn2c(SCc3ccc(C(=O)N4CCCCCC4)cc3)nc3ccncc32)cc1	DT40 TDP1 no CPT 20.6µM, TDP1 cell CPT inconclusive (no result: HT1080-NT tox, HT1080 IDH1KD tx, IL1B secr inh)
C/C(=N\NC(=O)c1c(Cl)c(C)nn1C)c1ccc(NC(=O)c2ccncc2)cc1	DT40 TDP1 no CPT 18µM, TDP1 cell CPT inconclusive
COc1cc(NC(=O)N2CCC3(CC2)Nc2cc(F)ccc2-n2cccc23)cc(OC)c1OC	DT40 TDP1 no CPT 25.9µM, TDP1 cell CPT 16.4µM (no result: HT1080-NT tox, HT1080 IDH1KD tx, IL1B secr inh)
CN(C)c1nnnn1-c1cccc(Oc2ncc(C(F)(F)F)cc2Cl)c1	none
O=C(Nc1nc(-c2ccc(Cl)s2)cs1)c1cccs1	HT1080-NT tox inconclusive, DT40 TDP1 no CPT 18.4µM, HT1080 IDH1KD tx inconclusive, IL1B secr inh -83.6, TDP1 cell CPT 23.1µM
Clc1ccc(-c2nc3ccc(Cl)cn3c2Cc2ccsc2)cc1	DT40 TDP1 no CPT inconclusive, HT1080 IDH1KD tx inconclusive
O=C(Nc1ccon1)C1CCN(S(=O)(=O)c2cccs2)CC1	DT40 TDP1 no CPT 23.1µM, TDP1 cell CPT inconclusive
COc1ccccc1N(C)S(=O)(=O)c1ccc(Cl)c(C(=O)Nc2ccccc2N2CCOCC2)c1	DT40 TDP1 no CPT 1.46µM, TDP1 cell CPT 3.66µM
O=C(NCc1cccnc1)c1cn(-c2ccccc2)nc1-c1ccccc1	none
CC(=O)N1CCN(C(=O)CC2OC(=O)c3ccccc32)CC1 (centres undefined)	DT40 TDP1 no CPT 12µM, TDP1 cell CPT 8.2µM
O=C1CC(c2ccccc2)Cc2[nH]c(=O)c(-c3nc(-c4ccc(Cl)c(Cl)c4)cs3)cc21 (centres undefined)	DT40 TDP1 no CPT 2.31µM, TDP1 cell CPT 3.26µM (no result: HT1080-NT tox, HT1080 IDH1KD tx, IL1B secr inh)
CCNc1ncc2nc(-c3cn(C)c4ccccc34)c(=O)n(Cc3ccc(F)cc3)c2n1	none (no result: HT1080-NT tox, HT1080 IDH1KD tx, IL1B secr inh)
CCC(C)NC(=O)C1CCN(S(=O)(=O)c2ccc(Br)s2)CC1 (centres undefined)	none
C/C(=N\O)C(C)(C)Nc1cccc(Br)c1	none
CC1(C(=O)NCc2ccncc2)Cc2c(-c3cccc(C(F)(F)F)c3)ccnc2O1 (centres undefined)	DT40 TDP1 no CPT inconclusive, TDP1 cell CPT inconclusive
CC(=O)Nc1ccc(-c2ccnc3c2CC(C(=O)Nc2ccc(Cl)c(C(F)(F)F)c2)O3)cc1 (centres undefined)	HT1080-NT tox inconclusive, DT40 TDP1 no CPT inconclusive, HT1080 IDH1KD tx inconclusive, IL1B secr inh inconclusive, TDP1 cell CPT 21µM
O=C(NNC(=O)c1cccc2ccccc12)c1ccc(Cl)cc1	DT40 TDP1 no CPT inconclusive
CCn1nnnc1SCC(=O)N1CCCCC1	none
